From PubChem
The list is not random: actives were taken first. Their share in the collection is about 1.3%.
LAP4 TOR yeast: modulators of TOR pathway LAP4-GFP in S. cerevisiae | hit rate 0.34% among 320,000 | S. cerevisiae LAP4-GFP multiplex, flow cytometry GFP, 3 h; median GFP as percent of DMSO wells | GFP response vs DMSO, % at 10 µM;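 active means GFP response vs DMSO above a set limit, about the screen mean plus 3 SD, cut at about 150% in these data; inconclusive means under 70 cell events counted for the yeast strain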
RPL19A TOR yeast: modulators of TOR pathway RPL19A-GFP in S. cerevisiae; percent response vs DMSO, % at 10 µM; AID 2025; hit rate 0.3% among 330,000; S. cerevisiae RPL19A-GFP strain, flow cytometry, 3 h; hits give low values;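 active means percent response vs DMSO below 50%; inconclusive means fewer than 70 events counted for the yeast strain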;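 further: median channel GFP fluorescence of the barcoded RPL19A-GFP strain; lower means less RPL19A-GFP as with rapamycin TOR inhibition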
Efflux pump mplx: blocks antifungal efflux pumps in multiplex yeast assay | S. cerevisiae Candida pump triplex, Nile Red efflux | inhibition, % at 10 µM | hit rate 0.44% among 330,000;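 active means plate passing quality check with inhibition over a set limit, or well fluorescence over plate mean plus 4 SD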;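 further: Nile Red retained in pooled yeast measured as flow cytometry median fluorescence; higher means more Nile Red kept so more efflux inhibition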
CIT2-GFP yeast: alters CIT2-GFP fluorescence in TOR pathway yeast screen; S. cerevisiae CIT2-GFP strain, flow cytometry, 3 h; 100 means same as DMSO wells; GFP response vs DMSO, % at 10 µM; hit rate 0.065% among 320,000;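 active means GFP response relative to DMSO above a set limit, near the screen mean plus 3 SD, cut at about 150% in these data; inconclusive means Fewer than 70 cells measured for a yeast strain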;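 further: ratio of well median GFP fluorescence to mean of DMSO wells on the plate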
MEP2 TOR yeast: alters MEP2-GFP fluorescence in TOR pathway yeast screen | GFP response vs DMSO, % at 10 µM | hit rate 0.51% among 330,000 | S. cerevisiae MEP2-GFP strain, flow cytometry GFP, 3 h; 100% = DMSO control level;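 active means GFP response versus DMSO above a set limit, roughly screen mean plus 3 SD, cut at about 180% in these data; inconclusive means fewer than 70 cells counted for a yeast strain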;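 further: median GFP fluorescence of the barcode-gated MEP2-GFP cells per well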
AGP1-GFP MLPCN: modulators of TOR pathway AGP1-GFP in S. cerevisiae. S. cerevisiae AGP1-GFP multiplex flow cytometry, 3 h; GFP as percent of DMSO wells. GFP response vs DMSO, % at 10 µM. hit rate 0.02% among 320,000. AID 2066;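 active means GFP response relative to DMSO above a set limit, near screen average plus 3 SD, cut at about 150% in these data; inconclusive means fewer than 70 cells counted for the yeast strain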;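 further: median GFP channel fluorescence of the gated AGP1 strain per well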
Large screens that a line does not name were inactive; [ ] = dose if it differs, or a comment.

CC(=O)c1cccc(NC(=O)CSc2nc(C3CC3)nc3ccccc23)c1	RPL19A TOR yeast 32[may fluoresce violet], CIT2-GFP yeast inconclusive, AGP1-GFP MLPCN inconclusive
NNC(=O)c1ccc(CSc2nc3ccccc3[nH]2)cc1	RPL19A TOR yeast 45[may fluoresce violet], CIT2-GFP yeast inconclusive, AGP1-GFP MLPCN inconclusive
CN(C)C(=S)c1ccccc1	none
CCN(CC)S(=O)(=O)c1ccc(N2CCN(C)CC2)c(NC(=O)c2cc(=O)c3ccccc3o2)c1	LAP4 TOR yeast inconclusive, RPL19A TOR yeast 39[may fluoresce violet], CIT2-GFP yeast inconclusive, MEP2 TOR yeast inconclusive, AGP1-GFP MLPCN inconclusive
CCOC(=O)c1nc(Nc2ccccc2CC)c2ccccc2n1	none
CN1Cc2sc(NC(=S)NC(=O)c3ccccc3)c(C#N)c2CC1(C)C	LAP4 TOR yeast 155, CIT2-GFP yeast 161
O=c1[nH]c2c(=O)[nH]cnc2nc1-c1ccccc1	MEP2 TOR yeast 204 (no result: LAP4 TOR yeast, CIT2-GFP yeast, AGP1-GFP MLPCN)
N#Cc1c(N)nc2c(c1-c1ccncc1)CCCCC2	CIT2-GFP yeast inconclusive, MEP2 TOR yeast 817[may fluoresce violet], AGP1-GFP MLPCN inconclusive
C[C@@H]1NS(=O)(=O)[C@H]2C[C@@H]3C=C[C@]2(O3)[C@H]1OC(=O)c1ccc(C(C)(C)C)cc1	none
Cn1c(CNC(=O)C2CCC(=O)N(CCc3cccc(F)c3)C2)nc2ccccc21 (configuration not stated)	none
CNC(=O)c1[nH]cnc1C(=O)Nc1ccccn1	LAP4 TOR yeast 430[may fluoresce green], CIT2-GFP yeast 435[may fluoresce green], MEP2 TOR yeast 622[may fluoresce green], AGP1-GFP MLPCN 154[may fluoresce green]
Cc1ccc(-c2ccc(/C=N/NC(N)=S)o2)cc1	LAP4 TOR yeast 158
COc1ccc(NC(=O)c2cccc3c2C(=O)N(C2CCCCC2)C3)cc1	none
COc1ccccc1N1CCN(C(=O)c2cc(=O)c3c(C)cc(C)cc3o2)CC1	LAP4 TOR yeast inconclusive, RPL19A TOR yeast 40[may fluoresce violet], CIT2-GFP yeast inconclusive, MEP2 TOR yeast inconclusive, AGP1-GFP MLPCN inconclusive
COc1cccc(OCCNS(=O)(=O)c2ccccc2[N+](=O)[O-])c1	none
O=C(Nc1ccc2oc(-c3cccnc3)nc2c1)c1cc2ccccc2o1	none
O=C(O)c1ccc(N/N=C/C(Br)=C/c2ccccc2)cc1	LAP4 TOR yeast 161
Cc1cc(C)c(C(=O)Cn2cnc3cc([N+](=O)[O-])ccc3c2=O)cc1C	MEP2 TOR yeast 196.0
O=C(/C=C/c1cccc(Cl)c1)c1ccc([N+](=O)[O-])o1	CIT2-GFP yeast inconclusive, MEP2 TOR yeast 202.0[may fluoresce violet]
CCCCN(CCCC)CCCOC(=O)c1ccc(N)cc1	LAP4 TOR yeast 183
Cc1ccccc1OCCC(=O)N(CC(C)C)c1c(N)n(Cc2ccccc2)c(=O)[nH]c1=O	none
CC1=CN2C(=NC(=O)CC2(C)C(=O)N(CC(=O)NC2CCCC2)c2ccccc2C)C=C1 (configuration not stated)	RPL19A TOR yeast 36[may fluoresce violet], MEP2 TOR yeast 285[may fluoresce violet], AGP1-GFP MLPCN inconclusive (no result: CIT2-GFP yeast)
CC1(C)CC(=O)C(C(C2=C(O)CC(C)(C)CC2=O)c2cccc(O)c2)C(=O)C1 (configuration not stated)	none
O=C(NCc1ccccc1Cl)C1CCN(S(=O)(=O)c2cccs2)CC1	RPL19A TOR yeast 42[may fluoresce violet], CIT2-GFP yeast inconclusive, MEP2 TOR yeast 205[may fluoresce violet], AGP1-GFP MLPCN inconclusive
N#Cc1c(F)cccc1NCCCn1ccnc1	none
CC(C)Oc1ccccc1C1Nc2ccccc2C(=O)N1c1ccc2c(c1)OCCO2 (configuration not stated)	CIT2-GFP yeast inconclusive, MEP2 TOR yeast 210[may fluoresce violet] (no result: AGP1-GFP MLPCN)
COc1ccc(CCNC(=O)c2ccc(Cl)c(S(=O)(=O)N3CCCC3)c2)cc1	none
CCNC(=O)C(C)Sc1ccc(Cl)cc1 (configuration not stated)	RPL19A TOR yeast 48[may fluoresce violet], CIT2-GFP yeast inconclusive, MEP2 TOR yeast 351[may fluoresce violet], AGP1-GFP MLPCN inconclusive
COc1cccc(-c2sc3ccccc3c2-c2ccc(OCCN3CCCC3)cc2)c1	none
O=C(NC(Cc1ccccc1)C(=O)O)/C(=C/c1ccccc1)NC(=O)c1ccco1 (configuration not stated)	RPL19A TOR yeast 21.8[may fluoresce violet], CIT2-GFP yeast inconclusive, MEP2 TOR yeast 219.7[may fluoresce violet], AGP1-GFP MLPCN inconclusive
Cc1cccc(OCC(=O)NCCNC(=O)c2ccccn2)c1	LAP4 TOR yeast inconclusive, RPL19A TOR yeast 31[may fluoresce violet], CIT2-GFP yeast inconclusive, MEP2 TOR yeast inconclusive, AGP1-GFP MLPCN inconclusive
CCc1ccc2nc3nc(C)cc(C)c3c(N)c2c1	RPL19A TOR yeast 32[may fluoresce violet], CIT2-GFP yeast inconclusive, MEP2 TOR yeast 384[may fluoresce violet], AGP1-GFP MLPCN inconclusive
CC1(c2ccc3c(c2)OCCO3)NC(=O)N(CC(=O)Nc2c(F)cccc2F)C1=O (configuration not stated)	none
CCn1c(SCC(=O)NC(=O)c2ccccc2OC)nc2ccccc21	none
CC(C)C(=O)Nc1nc(-c2ccc3c(c2)CCN3C(=O)C2CC2)cs1	LAP4 TOR yeast inconclusive, RPL19A TOR yeast 22[may fluoresce violet], CIT2-GFP yeast inconclusive, MEP2 TOR yeast inconclusive, AGP1-GFP MLPCN inconclusive
COc1ccccc1NC(=O)C/C(C)=N/NC(=O)c1ccccn1	none
C[C@H](CO)N1C[C@H](C)[C@@H](CN(C)C(=O)Nc2ccc3c(c2)OCO3)Oc2c(NC(=O)Nc3ccccc3)cccc2C1=O	none
COc1cc(/C=C2/SC(=S)N(Cc3ccccc3)C2=O)cc(Cl)c1O	none
CC(C)(C)[C@@H]1COC(=O)[C@H](Cc2ccc(F)cc2)C/C=C\C[C@@H](CC(=O)NCCO)C(=O)N1	none
O=[N+]([O-])c1cnccc1Nc1ccccc1	none
COCCCN(CC(=O)Nc1ccc(N2CCOCC2)cc1)S(=O)(=O)c1ccc(Cl)cc1	none
CCOC(=O)c1ccccc1NC(=O)c1cn(-c2ccc(C)c(C)c2)c(=O)c2ccccc12	none
CCOC(=O)c1cc(C#N)c(N2CCCNCC2)nc1C(F)(F)F	none
CN1CCc2c(sc3c2C(=O)NC(/C=C\c2ccccc2)N3)C1 (configuration not stated)	CIT2-GFP yeast inconclusive, MEP2 TOR yeast 673[may fluoresce violet]
CN(CC(=O)Nc1ccc(F)c(F)c1)S(=O)(=O)c1cccs1	LAP4 TOR yeast inconclusive, RPL19A TOR yeast 27[may fluoresce violet], CIT2-GFP yeast inconclusive, MEP2 TOR yeast inconclusive, AGP1-GFP MLPCN inconclusive
Cc1ccccc1/C(N)=N/OC(=O)c1ccc(F)cc1	none
COc1cccc(/C=C2\CCCCC2=O)c1	RPL19A TOR yeast 43[may fluoresce violet], CIT2-GFP yeast inconclusive, MEP2 TOR yeast 426[may fluoresce violet], AGP1-GFP MLPCN inconclusive
C=CCNC(=S)N/N=C(\C)c1cccc(OC)c1	MEP2 TOR yeast 217
CC(Sc1nnc(Nc2ccccc2F)s1)C(=O)NC1CC1 (configuration not stated)	none
